Growth inhibition, inhibition and outcome data for 19 compounds are collected here from PubChem BioAssay.

Unmarked numbers belong to inactive results. For some assays here: Entries with a potency or affinity are not part of this list. Activity calls are given as the source filed them. Unless noted, how the calls were made is not given here.

Assay [1] is described as follows: antimalarial activity against Dd2 strain (AID 2302;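 active means growth inhibition above 50% at the single 2 µM test dose, taken to imply half-maximal potency below 2 µM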;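 further: 0% = DMSO untreated growth and 100% = chloroquine plus artemisinin killed control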). The following applies: P. falciparum Dd2 in RBCs, LDH growth readout, 72 h; at 2 µM; active compounds read high.
Assay [2] in a line: HepG2 cytotoxicity, primary screen, cytotoxicity control for P. falciparum antimalarial project, cell-based, ATP luminescence (AID 2303;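 active means inhibition above 50%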;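 further: 0% = DMSO wells and 100% = digitonin-killed cells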). The following applies: HepG2 viability, 24-48 h, at 10 µM, active compounds read high.
For assay [3], the target named is L-lactate dehydrogenase (Plasmodium falciparum (isolate CDC / Honduras)) (UniProt Q27743). As to the kind of experiment: PfLDH activity inhibition – cell lysate, 3D7 strain, counter-screen for P. falciparum growth inhibition project (AID 2304).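 Further: 0% = vehicle and 100% = reference inhibitor.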 To be noted: P. falciparum 3D7 crude extract, LDH APAD/NBT absorbance; at 2 µM; active compounds read high.
Assay [4] can be described thus: inhibition of 3D7 malaria parasite growth – strain 3D7 (AID 2306).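 Further: 0% = DMSO wells and 100% = chloroquine plus artemisinin control wells.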 To be noted: P. falciparum 3D7 erythrocytic growth, LDH absorbance, 72 h; at 2 µM; active compounds read high.
Assay [5] has as its target Calcium-dependent protein kinase 1 (Plasmodium falciparum (isolate 3D7)) (UniProt P62344). Briefly: PfCDPK1 kinase inhibitors, biochemical, TCAMS library (AID 1159585; cut-off not given, nearly all actives have IC50 up to about 0.98 µM;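 further: inhibitors leave more ATP so luminescence rises with inhibition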). The following applies: recombinant PfCDPK1, Kinase-Glo ATP depletion luminescence.
The target in assay [6] is Plasmodium falciparum protein kinase 6 (PK6, PF3D7_1337100) (UniProt Q8IDW1). As to the kind of experiment: PfPK6 kinase inhibitors, biochemical, TCAMS library (AID 1159586). To be noted: recombinant PfPK6, Kinase-Glo ATP depletion luminescence.
In assay [7] the target is Protein kinase 7 (PK7), Plasmodium falciparum 3D7 (PF3D7_0213400) (UniProt Q7YTF7). Briefly: inhibition of Plasmodium PK7 catalytic activity – biochemical, TCAMS antimalarial set, Kinase-Glo luminescence (AID 1159587). To be noted: recombinant PfPK7, Kinase-Glo ATP depletion luminescence.
Assay [8] addresses Calcium-dependent protein kinase 4 (Plasmodium falciparum (isolate 3D7)) (UniProt Q8IBS5). As to the kind of experiment: PfCDPK4 kinase inhibitors, biochemical, TCAMS library (AID 1159588; cut-off not given, nearly all actives have IC50 up to about 0.91 µM). To be noted: recombinant PfCDPK4, Kinase-Glo ATP depletion luminescence.

Calcium-dependent protein kinase 4 (Plasmodium falciparum (isolate 3D7)), sequence (Q8IBS5 whole entry, looked up): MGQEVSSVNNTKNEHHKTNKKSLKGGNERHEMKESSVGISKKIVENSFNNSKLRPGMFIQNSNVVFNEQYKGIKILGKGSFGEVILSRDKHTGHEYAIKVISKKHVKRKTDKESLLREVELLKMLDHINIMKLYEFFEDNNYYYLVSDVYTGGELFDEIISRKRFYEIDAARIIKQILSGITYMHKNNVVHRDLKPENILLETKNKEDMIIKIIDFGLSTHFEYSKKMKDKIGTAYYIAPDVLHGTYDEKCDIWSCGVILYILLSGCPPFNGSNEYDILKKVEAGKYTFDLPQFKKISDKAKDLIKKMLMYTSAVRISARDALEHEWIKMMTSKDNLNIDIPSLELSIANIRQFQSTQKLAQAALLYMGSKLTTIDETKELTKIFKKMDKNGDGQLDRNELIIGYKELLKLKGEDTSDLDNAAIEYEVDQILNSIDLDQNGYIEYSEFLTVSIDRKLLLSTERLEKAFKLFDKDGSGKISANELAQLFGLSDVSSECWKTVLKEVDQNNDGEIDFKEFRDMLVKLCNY
Protein kinase 7 (PK7), Plasmodium falciparum 3D7 (PF3D7_0213400), sequence (Q7YTF7 1-343): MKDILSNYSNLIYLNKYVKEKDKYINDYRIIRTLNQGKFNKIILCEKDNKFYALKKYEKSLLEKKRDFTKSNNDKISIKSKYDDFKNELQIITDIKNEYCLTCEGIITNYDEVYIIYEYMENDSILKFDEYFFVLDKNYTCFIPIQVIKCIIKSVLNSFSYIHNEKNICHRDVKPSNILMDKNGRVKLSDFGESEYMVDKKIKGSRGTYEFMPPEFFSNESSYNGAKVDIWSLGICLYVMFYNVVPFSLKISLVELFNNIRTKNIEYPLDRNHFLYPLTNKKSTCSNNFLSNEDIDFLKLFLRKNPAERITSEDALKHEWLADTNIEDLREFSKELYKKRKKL
Calcium-dependent protein kinase 1 (Plasmodium falciparum (isolate 3D7)), sequence (P62344 whole entry, looked up): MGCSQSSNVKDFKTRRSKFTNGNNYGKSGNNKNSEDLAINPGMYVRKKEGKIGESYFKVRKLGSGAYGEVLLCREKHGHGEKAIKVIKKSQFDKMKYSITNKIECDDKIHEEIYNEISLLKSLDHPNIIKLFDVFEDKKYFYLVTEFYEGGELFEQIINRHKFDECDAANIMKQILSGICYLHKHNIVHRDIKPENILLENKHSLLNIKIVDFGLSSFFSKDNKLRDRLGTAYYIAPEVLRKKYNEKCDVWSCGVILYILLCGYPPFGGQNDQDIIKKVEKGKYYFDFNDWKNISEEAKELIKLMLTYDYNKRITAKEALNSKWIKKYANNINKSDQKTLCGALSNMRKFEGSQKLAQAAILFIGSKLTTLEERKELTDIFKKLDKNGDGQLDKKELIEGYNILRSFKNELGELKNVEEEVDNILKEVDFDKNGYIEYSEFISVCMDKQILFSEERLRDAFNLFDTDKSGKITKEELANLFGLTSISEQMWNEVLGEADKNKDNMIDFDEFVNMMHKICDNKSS
Plasmodium falciparum protein kinase 6 (PK6, PF3D7_1337100), sequence (Q8IDW1 1-305): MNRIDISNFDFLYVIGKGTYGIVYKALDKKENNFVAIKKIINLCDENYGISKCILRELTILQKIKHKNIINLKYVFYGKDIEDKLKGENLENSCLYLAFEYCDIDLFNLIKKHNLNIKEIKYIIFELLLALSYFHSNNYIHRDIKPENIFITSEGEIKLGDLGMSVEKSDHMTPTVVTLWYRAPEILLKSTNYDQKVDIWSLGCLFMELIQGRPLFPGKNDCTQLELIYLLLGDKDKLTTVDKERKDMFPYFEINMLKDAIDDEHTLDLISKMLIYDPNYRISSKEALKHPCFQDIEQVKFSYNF
L-lactate dehydrogenase (Plasmodium falciparum (isolate CDC / Honduras)), sequence (Q27743 whole entry, looked up): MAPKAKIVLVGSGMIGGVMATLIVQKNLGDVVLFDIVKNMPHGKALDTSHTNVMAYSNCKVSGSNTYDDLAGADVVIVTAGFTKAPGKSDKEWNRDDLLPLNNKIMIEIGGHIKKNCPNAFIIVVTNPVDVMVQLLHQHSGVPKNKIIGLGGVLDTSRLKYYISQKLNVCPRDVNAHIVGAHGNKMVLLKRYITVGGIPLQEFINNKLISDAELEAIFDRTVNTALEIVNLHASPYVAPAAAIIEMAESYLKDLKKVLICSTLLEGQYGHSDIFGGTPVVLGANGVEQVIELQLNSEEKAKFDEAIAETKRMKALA

Turning to `Cc1ccccc1N1CCN(c2ccc(C(=O)Nc3ccccc3)cn2)CC1`, the growth inhibition in assay [1] was 69% (active); in assay [4] it was 95% (active). For the same compound, the inhibition was 44% in assay [2] and -5% in assay [3]. The result in assay [5], in assay [6], in assay [7] and in assay [8] was inactive.

For the compound `COc1ccc(-c2ncnc(C(F)(F)F)c2-c2ccc(Cl)cc2)c(O)c1`, the growth inhibition in assay [1] is 22%; in assay [4] it was 100% (active). Besides, the values for the inhibition in assay [2] and in assay [3] were 1% and -4%, respectively. In addition, the result in assay [5], in assay [6], in assay [7] and in assay [8] was inactive.

On to `CC(=O)Nc1ccc(CN(Cc2ccc(F)cc2)Cc2ccc3c(c2)OCO3)cc1`, for which the growth inhibition was 87% (active) in assay [1] and 91% (active) in assay [4]. The inhibition in assay [2] was 3%; in assay [3] it was 6%. Besides, the result in assay [5], in assay [6], in assay [7] and in assay [8] was inactive.

For `CN(C)C(=O)c1ccc(CN(Cc2ccc3c(c2)OCCO3)Cc2ccc3c(c2)OCO3)cc1`, the growth inhibition in assay [1] is 95% (active); in assay [4], 89% (active). The inhibition in assay [2] was -10%; in assay [3] it was 3%. Besides, the result in assay [5], in assay [6], in assay [7] and in assay [8] was inactive.

As to `COc1ccccc1C(C)NCC(=O)Nc1cc(C(F)(F)F)ccc1Cl` (configuration not stated), the values for the growth inhibition in assay [1] and in assay [4] were 85% (active) and 97% (active), respectively. Also, the results for the inhibition in assay [2] and in assay [3] were 4% and -3%, respectively. The outcome in assay [5], in assay [6], in assay [7] and in assay [8] was inactive.

For the compound `CC(Cl)=CCc1c(C)[nH]c2c(ccc3ccccc32)c1=O`, the growth inhibition in assay [1] and in assay [4] was 96% (active) in each case. In addition, the inhibition in assay [2] is 24%; in assay [3] it was 8%. In addition, the outcome in assay [5], in assay [6], in assay [7] and in assay [8] was inactive.

As to `CC(C)c1ccc(CN2CCC(CNC(=O)c3cc(-c4cccc(C(F)(F)F)c4)cs3)C2)cc1` (configuration not stated), the growth inhibition in assay [1] was 60% (active); in assay [4], 99% (active). In addition, the inhibition in assay [2] is 36%; in assay [3], 5%. For the same compound, the result in assay [5], in assay [6], in assay [7] and in assay [8] was inactive.

Regarding `O=C(Nc1cccc(CN2CCCN(Cc3ccc(O)cc3)CC2)c1)c1ccc(Cl)c(Cl)c1`, the growth inhibition is 81% (active) in assay [1] and 103% (active) in assay [4]. Further, the values for the inhibition in assay [2] and in assay [3] were 22% and -1%, respectively. Besides, the result in assay [5], in assay [6], in assay [7] and in assay [8] was inactive.

For `O=C(Nc1cccc(-c2cccc(-c3nc4ccc(F)cc4[nH]3)c2)c1)c1ccncc1`, the growth inhibition was 24% in assay [1] and 92% (active) in assay [4]. The inhibition in assay [2] is 28%; in assay [3], -3%. The result in assay [5], in assay [6], in assay [7] and in assay [8] was inactive.

For the compound `COc1ccc(Nc2cc(C)c3cc(NC(=O)c4ccncc4)ccc3n2)cc1`, the growth inhibition is 26% in assay [1] and 98% (active) in assay [4]. The inhibition was 0% in assay [2] and 2% in assay [3]. Besides, the outcome in assay [5], in assay [6], in assay [7] and in assay [8] was inactive.

As to `O=C(/C=C/c1ccc(Cl)c(Cl)c1)NCCCCCN1CCCN(C(=O)Nc2ccc([N+](=O)[O-])cc2)CC1`, the growth inhibition was 28% in assay [1] and 97% (active) in assay [4]. Moreover, the inhibition was 32% in assay [2] and -1% in assay [3]. Further, the result in assay [5], in assay [6], in assay [7] and in assay [8] was inactive.

As for `CC1CN(Cc2ccc(C#N)cc2)CCN1c1ccc(NC(=O)c2cccs2)cc1` (configuration not stated), the growth inhibition was 89% (active) in assay [1] and 93% (active) in assay [4]. Moreover, the figures for the inhibition in assay [2] and in assay [3] were 8% and 2%, respectively. The outcome in assay [5], in assay [6], in assay [7] and in assay [8] was inactive.

For the compound `CC(=O)Nc1ncc(C(=O)Nc2ccc(-c3cccc(-c4nc5ccc(F)cc5[nH]4)c3)cc2)s1`, the growth inhibition in assay [1] was 85% (active); in assay [4], 102% (active). Besides, the inhibition is 47% in assay [2] and -3% in assay [3]. Also, the result in assay [5], in assay [6], in assay [7] and in assay [8] was inactive.

Regarding `CCNc1cc(C(=O)N[C@@H](Cc2ccccc2)[C@H](O)CNC2CCC(C)(C)C2)cc(N2CCCCS2(=O)=O)c1` (some centres not stated), the growth inhibition in assay [1] is 98% (active); in assay [4], 96% (active). In addition, the inhibition in assay [2] was 3%; in assay [3], 6%. In addition, the outcome in assay [5], in assay [6], in assay [7] and in assay [8] was inactive.

In the case of `COc1ccc(-c2nc3c4cc(I)ccc4c4ccccc4c3[nH]2)cc1`, the growth inhibition is 16% in assay [1] and 96% (active) in assay [4]. Besides, the inhibition in assay [2] is 4%; in assay [3], -3%. For the same compound, the result in assay [5], in assay [6], in assay [7] and in assay [8] was inactive.

Regarding `COc1ccc(NC(=O)c2c(NC(=O)c3cccs3)sc3c2CCCC3)cc1`, the values for the growth inhibition in assay [1] and in assay [4] were 4% and 97% (active), respectively. Further, the inhibition in assay [2] was 4%; in assay [3], 1%. The outcome in assay [5], in assay [6], in assay [7] and in assay [8] was inactive.

For the compound `CN1CCCN(Cc2cccc(-c3ccc(NC(=O)c4ccc(Cl)cc4)cc3)c2)CC1`, the growth inhibition in assay [1] is 35%; in assay [4], 97% (active). The inhibition in assay [2] was 31%; in assay [3], -5%. In addition, the result in assay [5], in assay [6], in assay [7] and in assay [8] was inactive.

On to `CCCCCCNC[C@@H](O)[C@H](Cc1ccccc1)NC(=O)c1cc(NCC)cc(N2CCCCS2(=O)=O)c1`, for which the growth inhibition in assay [1] was 98% (active); in assay [4], 100% (active). Moreover, the inhibition in assay [2] was 5%; in assay [3], -5%. Besides, the outcome in assay [5], in assay [6], in assay [7] and in assay [8] was inactive.

In the case of `CC(=O)Nc1ncc(C(=O)Nc2cccc(-c3cccc(-c4nc5c(C)cccc5[nH]4)c3)c2)s1`, the growth inhibition in assay [1] was 64% (active); in assay [4] it was 94% (active). Moreover, the values for the inhibition in assay [2] and in assay [3] were 15% and 4%, respectively. For the same compound, the outcome in assay [5], in assay [6], in assay [7] and in assay [8] was inactive.
